Data taken from PubChem BioAssay AID588689 (Southern Research Specialized Biocontainment Screening …, 2011).
About 1,000 (0.29%) of roughly 340,000 compounds were called active. Cut-off read from the data, not from the text of the source: inconclusive = inhibition above about 29% without an active follow-up result; inactive = below that. A selection follows. Measured potencies and affinities stand elsewhere.

Biological target: Genome polyprotein (Dengue virus type 2 (strain 16681-PDK53)) (UniProt P29991)
Assay: Dengue-2 NS5 methyltransferase inhibitors, primary screen, biochemical, confirmation dose response (AID 588689)
Details: Dengue-2 NS5 methyltransferase capping enzyme assay, at 25 µM, stronger effect = higher value
[1] = measured here: pilot screen replicate inhibition

Row | Compound | inhibition | inhibition [1]
1 | O=C1C(=Cc2ccncc2)CCCc2ccccc21 | -20.6% (inactive) | –
2 | O=C(NC(=S)N1CCCCCC1)c1cccc([N+](=O)[O-])c1 | -2.29% (inactive) | –
3 | O=C(Cn1cc(C(F)(F)F)ccc1=O)NCCc1ccc(Cl)cc1Cl | -0.73% (inactive) | –
4 | Cc1ccc(/C=C/C(=O)C2C(=O)c3ccccc3C2=O)cc1 | 13.3% (inactive) | –
5 | O=C(/C=C/c1ccccc1)C1C(=O)c2ccccc2C1=O | -1.46% (inactive) | –
6 | Cc1ccc(C)c(N2CCN(C(=O)C3CCCN(S(=O)(=O)c4c(C)noc4C)C3)CC2)c1 (stereo not drawn) | -2.75% (inactive) | –
7 | O=C(NCCC1=CCCCC1)c1ccc(Cl)c([N+](=O)[O-])c1 | 0% (inactive) | –
8 | O=C(O)c1ccc(NCCC2=CCCCC2)c([N+](=O)[O-])c1 | 5.44% (inactive) | –
9 | Nc1c(C(=O)N/N=C/c2ccccc2)cnn1-c1ccccc1 | 1.53% (inactive) | –
10 | CC(=O)c1ccc2c(c1)C1C=CCC1C(c1ccc(S(=O)(=O)N3CCOCC3)cc1)N2 (stereo not drawn) | 11.6% (inactive) | –
11 | COC(=O)c1ccc(C2Nc3ccc(/C(C)=N/NC(=O)C(OC)c4ccccc4)cc3C3C=CCC32)cc1 (stereo not drawn) | -4.05% (inactive) | –
12 | COc1cccc(NS(=O)(=O)c2ccc3c(c2)NC(=O)CC(=O)N3)c1 | -10.6% (inactive) | –
13 | COc1ccc(NS(=O)(=O)c2ccc(NS(=O)(=O)c3cccc(C(=O)O)c3)cc2)cc1 | 0% (inactive) | –
14 | COc1ccc(C(=O)N/N=C(\C)c2ccc3c(c2)C2C=CCC2C(c2ccccc2)N3)cc1 (stereo not drawn) | 2.59% (inactive) | –
15 | O=C(O)c1ccc(NS(=O)(=O)c2ccc3c(c2)OCCCO3)cc1 | -0.76% (inactive) | –
16 | COc1cccc(NS(=O)(=O)c2ccc3c(c2)CC(=O)N3)c1 | -6.98% (inactive) | –
17 | O=C(O)c1ccc2c(c1)C1C=CCC1C(c1cc3c(cc1Br)OCO3)N2 (stereo not drawn) | 6.19% (inactive) | –
18 | COc1ccc(CN2C3CCCC2CC(NC(=O)Nc2ccccc2)C3)cc1 (stereo not drawn) | -8.9% (inactive) | –
19 | CCN(CC(=O)Nc1ccc2c(c1)OCCO2)S(=O)(=O)c1ccc(F)cc1 | -12.2% (inactive) | –
20 | CCN(CC)S(=O)(=O)c1ccc(C(=O)NCCOC(=O)c2ccc(F)cc2F)cc1 | 8.01% (inactive) | –
21 | COc1ccccc1NS(=O)(=O)c1ccc2c(c1)OCCO2 | -2.93% (inactive) | –
22 | Cc1ccc(S(=O)(=O)N2CCCCC2)cc1C(=O)NCc1ccc(S(N)(=O)=O)cc1 | 4.65% (inactive) | –
23 | COc1ccc(/C(O)=C2\C(=O)C(=O)N(CC3CCCO3)C2c2cc(OC)ccc2OC)cc1 (stereo not drawn) | -3.45% (inactive) | –

Row | Compound | inhibition | inhibition [1]
24 | O=C(NCCC1=CCCCC1)c1cnc2n(c1=O)CCS2 | 3.21% (inactive) | –
25 | COc1ccccc1C(=O)NC(=O)COC(=O)Cc1n[nH]c(=O)c2ccccc12 | 3.6% (inactive) | –
26 | COc1ccc(NS(=O)(=O)c2cc([N+](=O)[O-])ccc2N/N=C\c2c(C)[nH]c3ccccc23)cc1 | -20.6% (inactive) | –
27 | COc1ccc(S(=O)(=O)NCc2ccccn2)cc1Br | 2.64% (inactive) | 3.33%
28 | CSC1=C(C#N)C(=O)NC(c2ccc(Cl)cc2)S1 (stereo not drawn) | -3.83% (inactive) | –
29 | N#CC1=C(Nc2ccccc2Cl)SC(c2ccccc2O)NC1=O (stereo not drawn) | -11.1% (inactive) | –
30 | Cc1c([N+](=O)[O-])cc(N2C(=O)C=CC2=O)cc1[N+](=O)[O-] | 8.16% (inactive) | –
31 | Cc1cc(N2C(=O)C=CC2=O)c([N+](=O)[O-])cc1C | -13.6% (inactive) | –
32 | COc1ccc(-c2ccc(NS(=O)(=O)c3ccc([N+](=O)[O-])cc3)cc2)nn1 | 5.43% (inactive) | –
33 | COc1ccc(-n2nc(C(=O)NCC(=O)NCC3CCCO3)c3ccccc3c2=O)cc1 (stereo not drawn) | -4.8% (inactive) | -2.44%
34 | Cc1ccc(C2(C(F)(F)F)NC(=O)N3N=C4CCCCCN4C3=C2C#N)cc1 (stereo not drawn) | 7.4% (inactive) | –
35 | Cc1ccc(/C=C2\SC(=S)N(CCCC(=O)Nc3ccccc3C(=O)O)C2=O)cc1 | 15.4% (inactive) | –
36 | COc1ccc(/C=C2\SC(=S)N(CCC(=O)Nc3ccccc3C(=O)O)C2=O)cc1 | -2.62% (inactive) | –
37 | COc1ccc(/C=C2/SC(=S)N(CCCC(=O)Nc3ccccc3C(=O)O)C2=O)cc1 | 12.5% (inactive) | –
38 | CCc1ccc(/C=C2\SC(=S)N(CCCC(=O)Nc3ccc(C(=O)O)cc3)C2=O)cc1 | 17.8% (inactive) | –
39 | CCOc1ccc(/C=C2/SC(=S)N(CCC(=O)Nc3ccc(C(=O)O)cc3)C2=O)cc1 | -7.39% (inactive) | –
40 | COc1ccc(/C=C2\SC(=S)N(CCCC(=O)Nc3ccccc3C(=O)O)C2=O)cc1OC | -34.8% (inactive) | –
41 | COc1ccc(CNC(=O)COC(=O)C(CCSC)NC(=O)c2ccco2)cc1OC (stereo not drawn) | 0% (inactive) | –
42 | O=C(c1cc(C2CC2)nn1-c1ccccc1)N1CCN(Cc2ccccc2F)CC1 | -3.6% (inactive) | –
43 | Cc1cc(C(=O)COC(=O)c2n[nH]c(=O)c3ccccc23)c(C)n1C(C)C | -4.04% (inactive) | –
44 | CCOc1ccc(N(CC(=O)NC2CCCCC2C)S(=O)(=O)c2c(C)noc2C)cc1 (stereo not drawn) | -4.39% (inactive) | –
45 | O=C1/C(=N\O)Cc2ccccc21 | -5.15% (inactive) | –
46 | O=C1C(=NO)CCCc2ccccc21 | -3.23% (inactive) | –

Row | Compound | inhibition | inhibition [1]
47 | O=C(O)CC1SC(N/N=C/c2ccc(Br)cc2)NC1=O (stereo not drawn) | 3.06% (inactive) | –
48 | COc1ccc(OC)c(S(=O)(=O)N(C)CC(=O)N2CCCCC2)c1 | -7.78% (inactive) | –
49 | CC(C)C1C(=O)N(Cc2cn(CCC3OCCO3)nn2)CCS(=O)(=O)N1Cc1ccc(-c2ccc(Cl)c(Cl)c2)cc1 (stereo not drawn) | -2.32% (inactive) | –
50 | Oc1c(Br)cc(Br)cc1/C=N/n1c(-c2ccccc2)n[nH]c1=S | -12.7% (inactive) | –
51 | Cc1c(Br)c(O)c(Br)c(O)c1/C=N/n1c(-c2ccccc2)n[nH]c1=S | 21.5% (inactive) | –
52 | CN=c1scc(C)n1/N=C/c1cc(Br)c(O)c(Br)c1 | -1.49% (inactive) | –
53 | Oc1ccc(/C=N/n2c(-c3ccccc3)n[nH]c2=S)cc1Br | 13.5% (inactive) | –
54 | COc1ccccc1N1C(=O)CC(N2CCN(c3ccc(F)cc3)CC2)C1=O (stereo not drawn) | -6.31% (inactive) | –
55 | O=C(CN(Cc1ccccc1Cl)C(=O)c1csnn1)NCc1ccc2c(c1)OCO2 | -1.47% (inactive) | –
56 | Cc1nc2nc(-c3ccccc3)cn2nc1C | -1.38% (inactive) | –
57 | Cc1ccc(-c2cn3nc(C)c(C)nc3n2)cc1 | -9.37% (inactive) | –
58 | COc1ccc(C(=O)N(CC(=O)NC(C)(C)C)c2ccc3c(c2)OCCO3)cc1OC | -3.24% (inactive) | –
59 | Cn1c(-c2ccccc2)cc(=NNS(C)(=O)=O)c2cc(S(=O)(=O)O)ccc21 | 7.43% (inactive) | –
60 | Oc1ccc2ccccc2c1CN1CCCCC1 | -0.78% (inactive) | –
61 | Oc1ccc(CN2CCCCC2)nc1-c1ccccc1 | -3.27% (inactive) | –
62 | c1ccc(-c2ccc(-c3csnn3)cc2)cc1 | 0.69% (inactive) | –
63 | CCOC(=O)c1ccccc1NS(=O)(=O)c1ccc(OCC)cc1 | -6.45% (inactive) | –
64 | COc1ccc(S(=O)(=O)c2c(C)c(NS(=O)(=O)c3ccccc3)cc(C)c2O)cc1 | -5.22% (inactive) | –
65 | COc1ccc(S(=O)(=O)Nc2ccc(O)c3ccccc23)cc1 | 70.6% (inactive) | –
66 | CCOc1ccc(S(=O)(=O)Nc2ccccc2SC)cc1 | 6.41% (inactive) | –
67 | CC1(c2ccc(Cl)cc2)NC(=O)N(CC(=O)NCCC2=CCCCC2)C1=O (stereo not drawn) | -2.9% (inactive) | –
68 | COc1ccc(-n2c(=S)[nH]c3cc(C(=O)Nc4cc(C(N)=O)ccc4OC)ccc3c2=O)c(OC)c1 | -13.4% (inactive) | –
69 | COc1cc(N)c(Cl)cc1C(=O)OCC(=O)NC1CCCC1 | -6.23% (inactive) | –

Row | Compound | inhibition | inhibition [1]
70 | CC(C)c1ccc(NC2CCCN(C(=O)CN3CCCC3=O)C2)cc1 (stereo not drawn) | -7.87% (inactive) | –
71 | C=CCNC(=S)NNC(=O)c1csc(C)c1CC | 2.43% (inactive) | –
72 | CCOc1ccc(NC(=O)CN(C)C(=O)C2=COCCO2)cc1OCC | -3.6% (inactive) | –
73 | CC(=O)c1ccc(Sc2ccccc2)c([N+](=O)[O-])c1 | 3.06% (inactive) | –
74 | Nc1ccccc1Sc1ccc(C(=O)c2ccccc2C(=O)O)cc1[N+](=O)[O-] | 17.6% (inactive) | –
75 | O=C1c2ccccc2C(=O)c2c1oc(C(F)(F)F)c2C(=O)c1ccccc1 | -2.07% (inactive) | –
76 | Cc1oc2c(c1C(=O)c1ccc(Cl)cc1)C(=O)C(=O)c1ccccc1-2 | 28% (inactive) | –
77 | COc1ccc(C(=O)c2coc(-c3ccccc3C(=O)O)c2C(=O)O)cc1 | 2.56% (inactive) | –
78 | O=C(c1ccccc1)c1coc2c1C(=O)c1ccccc1C2=O | 6.1% (inactive) | –
79 | COc1ccc(C(=O)c2c(C(F)(F)F)oc3c2C(=O)c2ccccc2C3=O)cc1 | 9.03% (inactive) | –
80 | Cc1ccc(C(=O)c2coc3ccc(O)cc23)cc1 | 2.6% (inactive) | –
81 | Cc1ccc(C(=O)c2c[nH]cc2-c2ccccc2)cc1 | -3.21% (inactive) | –
82 | Cc1ccc(C(=O)c2c(C)oc3c2C(=O)C(=O)c2ccccc2-3)cc1 | 21.1% (inactive) | –
83 | CN1CCN(CCCNC(=O)Cn2ncc3c4ccccc4n(C)c3c2=O)CC1 | -0.7% (inactive) | –
84 | CCOc1ccc(C(=O)Nc2cccc(NC(=O)c3cccs3)c2)cc1[N+](=O)[O-] | -6.19% (inactive) | –
85 | COc1cc(OC)cc(C(=O)NCCCNC(=O)c2cccnc2)c1 | -1.78% (inactive) | –
86 | Cc1nc(N2CCOCC2)[nH]c(=O)c1CCC(C)C | -3.29% (inactive) | –
87 | CC(=C\C(=O)O)/C(=C\c1cccc2ccccc12)C(=O)O | -1.16% (inactive) | –
88 | CCn1c(=S)sc2c(=O)n(-c3ccccc3)c(SCC(=O)NCc3ccco3)nc21 | 2.42% (inactive) | –
89 | CN1C[C@H]2CON(C)[C@H]2C[C@H]1c1cccc(-c2ccccc2)c1 | -6.62% (inactive) | -3.38%
90 | COc1ccc(-n2c(-c3ccc(Br)cc3)nc(=S)c3c2CCCC3)cc1 | -4.74% (inactive) | –
